# Assay outcomes deposited in PubChem by National Center for Advancing Translational Sciences (NCATS).
# a7 integrin act = qHTS for Activators of Integrin-Mediated Alleviation for Muscular Dystrophy | 350,000 tested, 0.064% active | alpha7betagal myoblasts, beta-gal FDG fluorescence, 48 h | Potency, µM (series often up to 38.3 µM), usual class: activators; further: nearly all actives have a fitted effect of over 60% in size
#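 Alpha7betagal+/- myoblasts (passage 13) were plated 16-24 hr, then exposed to compounds (1:260 dilution of DMSO stock) for 48 hours at 37C. After MPER lysis, β-galactosidase reporter activity was read as FDG fluorescence (ex 480/em 540) after 30 minutes.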
# RORg inh = qHTS for inhibitors of ROR gamma transcriptional activity | Nuclear receptor ROR-gamma (Mus musculus), P51450 | Drosophila S2 Gal4-RORgamma UAS-luciferase reporter, 20 h | Potency, µM (titrated, usually from 53.6 µM), actives largely listed as inhibitors | 310,000 tested, 5.4% active; further: nearly all actives have a fitted effect of over 60% in size
# Target sequence (P51450 whole entry, looked up, the tested form may be a part): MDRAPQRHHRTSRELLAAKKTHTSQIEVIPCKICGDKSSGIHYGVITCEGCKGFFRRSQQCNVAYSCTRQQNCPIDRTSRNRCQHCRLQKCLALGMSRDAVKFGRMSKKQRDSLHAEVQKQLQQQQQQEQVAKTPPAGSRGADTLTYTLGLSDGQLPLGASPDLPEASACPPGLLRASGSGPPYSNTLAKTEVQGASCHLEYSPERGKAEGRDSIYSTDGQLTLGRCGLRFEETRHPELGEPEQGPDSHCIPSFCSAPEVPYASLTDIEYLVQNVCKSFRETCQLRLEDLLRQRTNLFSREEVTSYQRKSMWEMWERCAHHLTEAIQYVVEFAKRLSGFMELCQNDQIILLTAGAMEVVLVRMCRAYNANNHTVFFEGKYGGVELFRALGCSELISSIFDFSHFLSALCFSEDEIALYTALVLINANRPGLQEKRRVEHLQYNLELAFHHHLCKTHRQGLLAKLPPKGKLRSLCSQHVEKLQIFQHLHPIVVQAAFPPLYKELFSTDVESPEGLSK
#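 Luciferase reporter read in Schneider cells carrying Gal4-RORγ (mouse) and UAS-Photinus luciferase; cells given compound 1 h before 700 uM copper sulfate induction, then incubated 20 h at ambient temperature.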
# uPA generation = qHTS for Inhibitors of Cell Surface uPA Generation; cell surface uPA generation assay, qHTS; Potency, µM (doses to about 38.3 µM), most hits filed as inhibitors; 330,000 tested, 0.31% active; AID 540303, 2011; active means well fitted inhibition curve with a large enough effect; inconclusive means small, poorly fitted or top-dose-only effect; inactive means no such curve, though single readings can be large or run the other way; tested in mouse RAW 264.7 cells; further: nearly all actives have a fitted effect of over 55% in size
# Gal4-VP16 FLuc = VP16 counterscreen qHTS for inhibitors of ROR gamma transcriptional activity. Potency, µM (top dose mostly 53.6 µM), most hits filed as inhibitors. Drosophila S2 Gal4-VP16 UAS-luciferase, luminescence, 20 h. 310,000 tested, 3.5% active. AID 2546, 2010;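 further: Gal4-VP16 expression switched on by copper sulfate through the metallothionein promoter; nearly all actives have a fitted effect of over 50% in size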
# BCR signal inh = qHTS Assay to Find Inhibitors of Chronic Active B-Cell Receptor Signaling; ABC-DLBCL IkBa-CBG/CBR reporter, luminescence ratio, 4 h; Potency, µM (top dose mostly 46.1 µM), actives largely listed as inhibitors; 340,000 tested, 0.05% active; AID 493014, 2011; active means well fitted inhibition curve with a large enough effect in the signal ratio, with a control signal flat, not every such curve was filed as active; inconclusive means small, poorly fitted or top-dose-only effect, or effect the other way, or a change in a side signal; the % refers to the signal ratio
#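 Doxycycline induced both beetle luciferases in TMD8 lymphoma cells; IKK-driven degradation limits the IkappaBalpha-fused green signal, while red luminescence normalises for cell number and nonspecific effects. Compounds tested up to 46 uM, 4 hrs.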
# Mito fusion yeast = qHTS Assay for Small Molecule Inhibitors of Mitochondrial Division or Activators of Mitochondrial Fusion | S. cerevisiae fusion-defective mutant growth rescue, CellTiterGlo 48 h | Potency, µM (titrated, usually from 46.1 µM), usual class: activators | 320,000 tested, 0.23% active | AID 485298, 2010; further: nearly all actives have a fitted effect of over 45% in size
#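 Temperature-sensitive fusion-defective S. cerevisiae (e.g. fzo1-1, mgm1-5) were grown with compound in YPEG medium (3% ethanol, 3% glycerol) for 48 hours at 37C. Growth rescue was measured as viability by CellTiterGlo luminescence after 10 minutes at ambient.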
# Numbers stand for hits; 0 = inactive; ? = inconclusive; - = not tested or not shown; [ ] = remark or other dose. This is a sample that favours compounds with a hit; in the whole collection about 5.5% have one here. Unless noted, the call rests on the fitted dose curve; in most records, active means well fitted curve in the direction sought with a large enough effect; inconclusive means small, poorly fitted or top-dose-only effect, or another doubt; inactive means no such curve, though single readings can be large; an effect the other way counts as inactive or inconclusive.
SMILES,a7 integrin act,RORg inh,uPA generation,Gal4-VP16 FLuc,BCR signal inh,Mito fusion yeast
CCOc1ccccc1NC(=O)c1nc(S(=O)(=O)Cc2ccccc2)ncc1Cl,0,10µM,3.2µM,4.5µM,?,0
COc1ccc(CNC(=S)Nc2ccccc2Cl)cc1,0,17.8µM,0,?,0,0
Cn1cccc1/C=N/NC(=O)c1sc2cc(Cl)ccc2c1Cl,-,0.71µM,-,0.56µM,0,0
O=c1[nH]c2ccccc2c2ccccc12,0,0,0,0,0,0
CC1CC=CC2C1C(=O)N(Cc1ccccc1)C2c1ccc(F)c(-c2ccc(N(C)C)cc2)c1 (centres undefined),-,0,-,0,-,-
Cc1ccc(NC(=S)c2ccc3ccccc3n2)c(C)c1,0,2µM,0,7.94µM,0,0
O=C(Nc1ccccc1C(=O)O)c1cccc(F)c1,0,-,0,-,-,-
CC(C)(C)c1ccc(OCC(=O)NNC(=S)NC(=O)c2ccccc2[N+](=O)[O-])c(Br)c1,0,11µM,0,16µM,0,0
COc1ccc(-n2c(COc3ccc(C)cc3)nnc2SCC(=O)O)cc1,?,0,0,0,0,0
CC(=O)N(C)c1ccc(OCC(O)Cn2c3ccc(Cl)cc3c3cc(Cl)ccc32)cc1 (centres undefined),0,20µM,0,0[0.365 µM],0,0
CC(C)C(=O)NC(C)C(c1cccs1)N1CCOCC1 (centres undefined),0,0,-,0,0,0
COc1ccccc1C1(CC(=O)Nc2nccs2)CCOC(C(C)C)C1 (centres undefined),0[7.66 µM],11.2µM,-,0,?,0
N=C1S/C(=C\c2ccc(-c3cccc(Cl)c3)o2)C(=O)N1c1nccs1,0,0.14µM,0,0,?,0
CCCCCC(=O)N/N=C(\C)c1ccccn1,0,0.35µM,0,0.56µM,?,0
C=C1C(=O)O[C@@H]2[C@@H]1CC/C(C)=C\CC[C@@]1(C)O[C@H]21,-,3.2µM,-,3.5µM,-,-
S=C(NCc1ccco1)NCc1ccco1,0,-,0,-,-,-
Cc1ccc(C(=O)Nc2ccc(CC(=O)O)cc2)o1,0,0,0,0,?,0
CCN(CC)S(=O)(=O)c1ccc2c(c1)[nH]c(=S)n2CC,0,6.3µM,0,0,?,0
Cc1cccc(NC(=S)NCCC(C)C)c1,0,0,0,?,0,0
Oc1ccc(-c2n[nH]c(C(F)(F)F)c2-c2ccccc2)c(O)c1,0,5.6µM,0,1.6µM,?,0
CCN(CC)S(=O)(=O)c1ccc(N/N=C(\C)c2ccc(OC)cc2O)nc1,0,0.71µM,5.6µM,2.5µM,?,0
O=C(Nc1ncc(Cc2ccccc2Cl)s1)c1ccc(-c2cccc([N+](=O)[O-])c2)o1,0,5µM,0,?,?,0
CCCCc1cc(=O)oc2cc(OS(C)(=O)=O)ccc12,0,?,0,0,?,16µM
CN1C(=O)NC(c2ccccc2)(C(F)(F)F)S/C1=C(/C#N)c1nnc(N2CCOCC2)n1-c1ccccc1 (centres undefined),0,14.1µM,0,?,?,0
COc1cccc(NC(=S)N(CCc2c(C)[nH]c3ccc(C)cc23)Cc2cccs2)c1,0,0,0,?,0,0
SMILES,a7 integrin act,RORg inh,uPA generation,Gal4-VP16 FLuc,BCR signal inh,Mito fusion yeast
COc1ccc2c(c1)C(C)=CC(C)(C)N2S(=O)(=O)c1ccc(C)cc1,0,0,0,0,?,0
O=C(c1ccccc1)c1ccc(N2CCN(C(=O)c3cccc(F)c3F)CC2)c(F)c1,0,?,0,12.6µM,0,0
CCC(C)Nc1nc2c(c(=O)n(C)c(=O)n2C)n1Cc1ccc(Cl)cc1 (centres undefined),0,0,0,0,?,?
Cc1ccc(-n2nnnc2-c2ccccc2)cc1,0,0,0,0,0,0
CC(C)(Oc1ccc(Cl)cc1)C(=O)OCn1nnc2ccccc2c1=O,0,?,0,2.5µM,0,0
CCn1c2ccccc2c2nnc(SCC(N)=O)nc21,0,?,0,0,0,0
COC(=O)[C@H](Cc1ccc(O)cc1)NC(=O)Cn1cnc2c(OCc3ccccc3)ncnc21,0,-,0,-,?,-
COc1ccnc2c1c(=O)n(Cc1cccc(Cl)c1)c(=O)n2C,?,0,0,0,0,?
COc1cccc2c1C(=O)c1c(O)c3c(c(O)c1C2=O)C[C@](O)(C(C)=O)C[C@H]3O[C@@H]1C[C@@H](N)[C@@H](O)[C@@H](C)O1,-,-,0,-,?,0
Cc1cc(C)n(-c2nc3ccccc3c(=O)n2OCC(=O)OCc2ccccc2)n1,0,0.56µM,0,2.5µM,?,0
COc1ccc([C@H]2C[C@@H](O)[C@H](n3cc(-c4ccc(F)cc4)nn3)CN2CC2CCCCC2)cc1,0,-,-,-,-,-
Cc1sc(NC(=O)CN2CCOCC2)nc1-c1ccc2c(c1)CCN2S(=O)(=O)c1ccccc1,0,7.1µM,0,5.6µM,?,0
Cn1c(/C=C/c2ccc(Cl)cc2Cl)c([N+](=O)[O-])c(=O)n(C)c1=O,0,11µM,?,?,0,0
O=c1cnc2cnc(Oc3ccccc3)nc2n1Cc1cccs1,-,0,-,0,-,-
COc1cc(/C=C2\CC/C(=C\c3cc(OC)c(OC)c(OC)c3)C2=O)cc(OC)c1OC,0,0,0,0,0,0
Cc1ccn2cc(CSc3ccccc3)nc2c1,0,12.6µM,0,8.91µM,?,0
C=C(C)COc1ccc(-c2nc(N)ncc2Oc2ccc(OC)cc2)c(O)c1,0,0,0,0,?,0
FC(F)(F)c1cc(Sc2ccccc2)nc(-c2ccccn2)n1,0,11.2µM,-,?,?,0
COC(=O)Cc1cc(=O)[nH]c(/N=C(\N)Nc2ccc(C(C)C)cc2)n1,0,?,0,0,0,0
CCOC(=O)c1csc(N/N=C2\CCCc3ccccc32)n1,0,?,0,0,?,0
O=C1CC(c2ccc3c(c2)OCCO3)Oc2ccc([N+](=O)[O-])cc21 (centres undefined),0,11µM,10µM,13µM,?,0
COc1ccccc1-c1cc(SC)c(C#N)c(=O)o1,0,?,11µM,?,?,0
O=C(/C=C\Nc1cccc(F)c1)c1cccs1,0,0,0,0,?,0
COc1ccc(CNC(=S)NCc2ccc(OC(C)C)cc2)cc1,0,?,0,0,0,0
CCOc1ccc(/C=C/c2c([N+](=O)[O-])c(=O)n(C)c(=O)n2C)cc1,0,0,0,0,?,0
Cc1cccc2sc(NNC(=O)c3cc(=O)c4ccccc4o3)nc12,0,4µM,0,?,?,0
CCC(CC)c1nnc(NC(=O)[C@@H](NC(=O)c2cccc(C)c2)C(C)C)s1,0,20µM,0,15.8µM,?,0
